Measurements taken from PubChem BioAssay (NCATS).
Results filed as inconclusive are left out. Unmarked numbers belong to inactive results. Calls of active or inactive are those of the source. The call rests on the fitted dose curve; in most records, active means well fitted cell-killing curve with a large enough effect; inconclusive means small, poorly fitted or top-dose-only effect; inactive means no such curve, though single readings can be large or run the other way.

Test: MCF7 Cancer Cell Toxicity qHTS against the NCATS CANVASS Library (AID 1347369)
Settings: MCF7 viability, ATP luminescence (CellTiter-Glo), 72 h; series mostly up to 46 µM; activity change, negative = cytotoxicity: at the top concentration
Summary of the method: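 Luminescent ATP signal (CellTiterGlo) served as the cytotoxicity read-out after MCF7 breast cancer cells had been incubated 72 hr at 37C with natural products in an 11-point titration.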
On the % scale 0 is the no-effect control and ±100 the full control effect; potency means the concentration at half of the fitted maximal effect.

Structure (SMILES)	outcome	activity change, negative = cytotoxicity [%]	Potency
CC(=O)N[C@H](C)c1nc(/C=C/C=C/C(=O)CC2CC(=O)CC[C@]2(C)O)cs1 (some centres not stated)	inactive	–	–
CN1CC[C@]23c4ccccc4N[C@H]1[C@]21CCN(C)[C@H]3Nc2ccccc21	–	-21.5	–
COC1C(C)OC(OCC23C[C@@H]4[C@H](C)CC[C@H]4C4(C=O)CC2C=C(C(C)C)C34C(=O)O)[C@@H](O)[C@H]1O (some centres not stated)	inactive	–	–
COc1ccc(-c2oc3cc(OC)cc(OC)c3c(=O)c2O)cc1	–	-50.9	–
Cc1cc(O)cc2c1C(=O)c1c(O)cc(O)cc1C2=O	inactive	–	–
C=C(Cl)[C@](Cl)(CBr)CC[C@@H](Br)C(C)(C)Cl	–	–	6.59 µM (active)
[C-]#[N+][C@@]12C(=O)[C@@H]3[C@@H](O[C@@]4(C(=O)N(C)c5cccc1c54)C3(C)C)C(=O)[C@@]2(C)C=C	–	-24.4	–
COC(=O)c1cccc2oc(-c3cccc4oc(-c5c(C)cccc5O)nc34)nc12	–	-28.8	–
CCC(C)=C1OC(=O)[C@H](C)[C@H](O)[C@H](Cc2cccnc2)NC(=O)C(NC(=O)c2ncccc2O)C(C)OC1=O (some centres not stated)	inactive	–	–
C=C1C[C@]23C=CC(=O)[C@@](C)(CCCC(C)C(=O)N[C@@H](CO)C(=O)O)[C@@H]2C[C@@H]1CC3 (some centres not stated)	–	-0.337	–
COc1cc2ccc(=O)oc2c(O)c1O[C@@H]1O[C@H](CO)[C@@H](O)[C@H](O)[C@H]1O	inactive [at 27.5 µM]	–	–
C/C(=C\[C@@H](C)CC/C=C/CC/C=C/C(=O)O)[C@@H](O)[C@H](C)C(=O)CCCC1CC(=O)NC(=O)C1	–	-7.16	–
O=C1CC(c2ccc(O)cc2)Oc2cc(O)cc(O)c21 (configuration not stated)	inactive	–	–
CN1CC[C@@]23c4ccccc4N[C@@H]1[C@@]21CCN(C)[C@@H]3Nc2ccccc21	–	-21.3	–
C[C@@]12CCC[C@@](C)(C(=O)O)[C@H]1C[C@@H](O)[C@@]13C[C@@H](CC[C@@H]21)[C@](C)(O)C3	inactive	–	–
O=Cc1ccc2n1C[C@]1(OC2)O[C@H](CO)[C@@H](O)[C@@H]1O	inactive	–	–
C/C=C(/CO)C(=O)O[C@@H]1[C@H](O)[C@@H](C(=O)OC)O[C@@H]2C[C@H]3OC(n4cnc5c(N)ncnc54)[C@H](OC)[C@H]3O[C@@]12O (some centres not stated)	–	-23.3	–
C/C=C/[C@H]1[C@H]2C(=O)c3c(O)c(C)c(O)c(C)c3[C@]1(C(=O)O)C(=O)C=C2C	–	-2.24	–
C=C1CCC2C(C)(C(=O)O)CCC(CC/C(C)=C/C(=O)NC(CCC(N)=O)C(=O)O)[C@@]2(C)C1 (some centres not stated)	inactive	–	–
CC(C)=CCC[C@]1(C)[C@H]2CC(=O)[C@@]3(CO3)[C@@H]1C2	–	-17.8	–
COc1ccc([C@@H]2c3cc4c(cc3C(=O)C(C)C2C)OCO4)cc1OC (some centres not stated)	–	-4.07	–
CC1(C)CC[C@]2(CO)CC[C@]3(C)C(=CCC4[C@@]5(C)CC[C@H](O)C(C)(C)C5CC[C@]43C)C2C1 (some centres not stated)	inactive	–	–
